Source: PubChem (National Center for Advancing Translational Sciences (NCATS))
Hits are enriched below; roughly 20% of the tested compounds scored in any of these assays.
Pf growth 96h: inhibits malaria parasite growth, 96 h; 320,000 compounds, 6.9% hits; Potency, µM (highest dose often 28.7 µM), inactives show at the top dose activity change, negative = inhibition, actives largely listed as inhibitors; AID 504834; P. falciparum luciferase reporter growth, 96 h; also: potency is read from the fitted curve at half-maximal effect; % is scaled to controls: 0 for no effect and ±100 for the full control effect
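Infected RBCs, 2% Hct / 0.05% parasitemia final; luciferase-reporter P. falciparum; cpd 96 h, 37 C, 5% CO2; luciferase detection reagent; luminescence.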
Shiga inhibitor: inhibitors of Shiga toxin in Vero cells. Vero cells, Shiga toxin protein synthesis inhibition reporter. AID 2315. inhibition, % at 38.7 µM. 290,000 compounds, 9.2% hits; in the data active = inhibition mostly above about 28%, no sharp cut-off; inactive = mostly below about 43%; also: 0% is about no effect
CHX counter: counter-screen for Shiga toxin inhibitors: cycloheximide protein synthesis inhibition; cell reporter, cycloheximide protein synthesis inhibition counterscreen; AID 2314; 300,000 compounds, 12% hits; max response, %; in the data active = max response mostly above about 13%, no sharp cut-off; inactive = mostly below about 14%; also: read at 38.3 µM for the half of the compounds with a filed dose; 0% is about no effect
Pf growth 48h: P. falciparum growth inhibition at 48 hours (one generation). P. falciparum luciferase growth in erythrocytes, 48 h. Potency, µM (top dose mostly 28.7 µM), for inactives: at the top dose activity change, negative = inhibition, usual class: inhibitors. 310,000 compounds, 5.9% hits. AID 504832; also: potency is read from the fitted curve at half-maximal effect; % is scaled to controls: 0 for no effect and ±100 for the full control effect
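Compounds are pin-transferred into medium, infected erythrocytes (2% hematocrit, 0.1% parasitemia final) are added, and plates sit one parasite generation at 37 C in 5% CO2. Detection reagent is then added and luminescence measured.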
HCMV inh: human cytomegalovirus inhibition. HFF cells, HCMV-luciferase reporter, 72 h; stronger effect = lower value. activity change, negative = inhibition, % at 57.5 µM. 410,000 compounds, 4.5% hits; in the data active = activity change below about -60%; inconclusive = no clear call, values can overlap the other calls; inactive = above about -39%; also: % is scaled to controls: 0 for no effect and ±100 for the full control effect
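Compounds were evaluated in HFFs infected with an HCMV luciferase reporter virus (MOI 1 PFU/cell). Luciferase in lysates collected 72 h post infection served as the replication measure.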
Active calls of the source: *; u = inconclusive; x = no result shown; + = active, no number; [ ] = another dose, or the depositor's remark. Unless noted, calls follow the shape of the dose curve; as a rule, active = well fitted inhibition curve with a large enough effect; inconclusive = small, poorly fitted or top-dose-only effect, or another doubt; inactive = no such curve, though single readings can be large or run the other way.

SMILES	Pf growth 96h	Shiga inhibitor	CHX counter	Pf growth 48h	HCMV inh
CCOc1ccc(NC(=O)Nc2nc(SCC)ns2)cc1	4.1µM*	10	1	0%	-61*
COCCC1CCCCN1C(=O)c1cc(COc2ccc(-n3cncn3)cc2)on1 (stereo not given)	u	12	1	11%	-74*
COc1ccc(CCN(C)C(=O)CSc2nnc(C3CC3)n2N)cc1OC	1%	x	x	-1%	-1
C=CCNc1nc2c(c(=O)n(C)c(=O)n2C)n1Cc1ccc(F)cc1	-21%	-8	-3	-8%	-79*
NCC(=O)NCC(=O)OCc1ccccc1	2%	-2	-5	12%	-29
CCc1nnc(N/N=C/c2ccc(-c3ccc([N+](=O)[O-])cc3)o2)n1N	u	-3	12	12µM*	7
COc1ccc2c(c1OC)C(=O)OC2C1c2cc3c(cc2CCN1C)OCO3 (stereo not given)	12µM*	-5	1	13%	26
COc1ccc(C(=O)COc2cccc(NC(=O)c3ccco3)c2)cc1	-49%	10	12*	u	8
CCOc1ccc(N(CC(=O)Nc2ccc(C)c(Cl)c2)S(C)(=O)=O)cc1	-16%	19	24*	76%	74
CCCCCCCCN1C(=O)[C@H](CC(=O)NCCC(C)C)C[C@@]2(C(=O)OCC)CCCC=C12	x	x	x	x	-17
CCOc1ccc(N(C(=O)CNC(=O)c2cccs2)C(C(=O)NCC2CCCO2)c2ccc(OC)c(OC)c2)cc1 (stereo not given)	-5%	-1	-2	9.3µM*	u
O=C(Nc1ccccc1N1CCCC1)c1ccc([N+](=O)[O-])cc1Cl	42%	7	4	u	u
CC(=O)c1ccc(NC(=O)C2CCCN(S(=O)(=O)c3ccc4c(c3)CCCN4C(C)=O)C2)cc1 (stereo not given)	x	x	x	x	-23
Cc1[nH][nH]c(=O)c1C(c1ccccc1[N+](=O)[O-])C(C#N)C#N (stereo not given)	13µM*	4	2	-5%	-14
O=c1c(-c2ccc(O)cc2)coc2cc(O[C@@H]3O[C@H](CO)[C@@H](O)[C@H](O)[C@H]3O)cc(O)c12	x	61*	27*	x	x
CCC(C)Oc1ccc(C(=O)Nc2ccc(CN3CCOCC3)cc2)cc1 (stereo not given)	u	-3	-3	u	-80*
COc1ccc(C2=Nc3ccc(C)cc3NC(c3ccc(Cl)cc3)=N2)cc1	x	x	x	x	28
Cc1ccc(NC(=O)/C(C#N)=C/c2ccccc2C(F)(F)F)cc1	7%	63	27*	0%	-39
N/C(=N\O)c1ccc(NC(=O)c2ccc(Br)o2)cc1	-5%	81*	45*	113%	1
COc1cccc(OC)c1C(=O)NC(=S)Nc1cccc(NC(=O)c2ccco2)c1	-4%	2	-2	-19%	-61*
CCNC(=O)C/C(C)=N/NC(=O)C1CCCCC1	-18%	-3	-1	1%	14
COc1ccc(Cl)cc1NC(=O)CN(C)C(=O)c1cc2ccccc2cc1O	u	x	x	u	7
Cc1cc(NC(=O)C2CC2)ncc1NC(=O)c1ccccn1	24%	71*	40*	33%	93
COc1cc(OC)c(Nc2c3c(nc4nc(-c5cccs5)nn24)CCCC3)cc1Cl	x	x	x	x	11
O=c1cc(-c2ccccc2Cl)oc2c(Br)ccc(O)c12	38%	78*	31*	126%	-18
SMILES	Pf growth 96h	Shiga inhibitor	CHX counter	Pf growth 48h	HCMV inh
COc1cc2nc(N(CCCN(C)C)C(=O)c3ccc(S(=O)(=O)N(C)C4CCCCC4)cc3)sc2cc1OC	u	x	x	u	-8
Cc1ccn(-c2n[nH]c(C)c2[N+](=O)[O-])n1	33%	7	-2	6%	-14
COC[C@@H]1CCCN1c1ccc2c(c1)O[C@@H](COCc1ccccc1)CN([C@@H](C)c1ccccc1)S2(=O)=O	x	x	x	x	-15
COc1cc(-c2cc(OC)c3c(C)oc(C)c3c(=O)c2)ccc1O	3.7µM*	-9	-3	u	-2
Cc1cc(=O)oc2cc(NC(=O)CCOc3ccccc3)ccc12	28%	32*	19*	50%	38
COc1ccc(C/C(C)=N/NC(=S)Nc2ccccc2)cc1	80%	86*	42	61%	28
COCCCNC(=O)C1CCC(CNS(=O)(=O)c2ccc3c(c2)CC(C)N3C(=O)C2CC2)CC1 (stereo not given)	13µM*	-6	-2	-4%	-22
CCc1ccc(NC(=O)COc2ccc(F)cc2C(=O)c2cnn(-c3ccccc3)c2)cc1	u	+	27*	u	-102*
COc1ccccc1N1CCN(S(=O)(=O)CCNC(=O)COc2ccccc2F)CC1	x	x	x	x	-21
O=C1/C(=C\c2ccc(-c3ccccc3Cl)o2)SC(=S)N1CC1CCCO1 (stereo not given)	0%	-16	-2	8%	-20
C=C1CCC2[C@](C)(CO)C(O)CC[C@]2(C)C1C/C=C1/C(=O)OCC1O (stereo not given in full)	15µM*	x	x	u	x
O=C(Nc1ccccc1C(F)(F)F)c1cc(-c2cccc(O)c2)on1	10µM*	27	20*	11%	23
Cc1ccc(C(=O)Nc2nnc(CC(=O)N/N=C/c3ccc(O)c(O)c3)s2)cc1	u	8	24*	39%	33
Cc1ccc(C(=O)Nc2ccc(Br)cc2)cc1S(=O)(=O)NCc1ccccc1	x	x	x	x	-69*
CCOc1ccc(S(=O)(=O)n2cc(F)c(=O)[nH]c2=O)cc1[N+](=O)[O-]	u	3	-8	-16%	43
Cc1ccccc1NC(=O)c1cc(S(=O)(=O)N2CCOCC2)ccc1F	-1%	-9	-2	-2%	69
CCOc1cc(C(=O)N(C)CC(=O)Nc2cccc(F)c2)ccc1OCC(=O)N1CCOCC1	7%	x	x	u	-2
O=C(Nc1ccc(C(=O)N2CCC(N3CCCC3)CC2)cc1)c1ccc(Br)o1	48%	x	x	u	x
CCN1C(=O)[C@@H]2[C@@H](c3ccc(-c4cccc(Cl)c4)c(OC)c3)N3CCCC[C@@]3(C(=O)OC)[C@@H]2C1=O	3.7µM*	x	x	10µM*	11
Cc1occc1C(=O)Nc1cccc(C(=O)O)c1	x	34	20*	134%	108
CCOc1cc(CNCCc2ccc(S(N)(=O)=O)cc2)ccc1OCc1ccc(Cl)cc1	u	-20	-4	9.3µM*	-103*
CC(=O)c1cccc(NC(=O)CN2C(=O)COc3ccc(S(=O)(=O)N4CCOCC4)cc32)c1	12µM*	22	2	u	-22
CCOc1ccc(NC(=O)CN2C(=O)c3ccccc3Sc3ccc(C(=O)OC)cc32)cc1	x	x	x	x	14
CCC(C)(C)NC(=O)CN(C(=O)c1ccc(N2CCCC2)nc1)c1ccc(F)cc1	u	4	7	4.1µM*	24
CSc1nc2c(c(=O)n1-c1ccc(C)cc1)SCC2	-4%	49	8.6*	9.3µM*	-13
Cc1csc(=Nc2c(C)n(C)n(-c3ccccc3)c2=O)n1Cc1ccccc1	-10%	22	2	-13%	-14
CCOC(=O)c1c(NC(=O)COc2ccccc2Br)sc2c1CCCCC2	x	x	x	x	19
CCOC(=O)c1ccc(-c2ccc3c(=O)c4ccccc4n(C)c3c2)cc1F	2%	-5	11	87%	-69*
COc1ccc(OC)c(Nc2c3ccccc3nc3ccccc23)c1	u	16	8	1.7µM*	-71*
